Source: the supplement of paper PMC11732987, “Enantioselective OTUD7B fragment discovery through chemoproteomics screening and high-throughput optimisation” (Communications Chemistry, 2025)

What was measured:
Assay in all cases: log2 ratio of Biotin-Ahx-Ub-VS probe labelling (fragment/DMSO); higher = less target engagement (more negative = stronger competition), active = hit call of the paper (q ≤ 0.05, log2 ratio ≤ -1)
Conditions in all cases: compound concentration: 200 uM; treatment time: 3 h
USP19 = target: T1, USP19 (UniProt O94966)
T1 sequence (whole entry): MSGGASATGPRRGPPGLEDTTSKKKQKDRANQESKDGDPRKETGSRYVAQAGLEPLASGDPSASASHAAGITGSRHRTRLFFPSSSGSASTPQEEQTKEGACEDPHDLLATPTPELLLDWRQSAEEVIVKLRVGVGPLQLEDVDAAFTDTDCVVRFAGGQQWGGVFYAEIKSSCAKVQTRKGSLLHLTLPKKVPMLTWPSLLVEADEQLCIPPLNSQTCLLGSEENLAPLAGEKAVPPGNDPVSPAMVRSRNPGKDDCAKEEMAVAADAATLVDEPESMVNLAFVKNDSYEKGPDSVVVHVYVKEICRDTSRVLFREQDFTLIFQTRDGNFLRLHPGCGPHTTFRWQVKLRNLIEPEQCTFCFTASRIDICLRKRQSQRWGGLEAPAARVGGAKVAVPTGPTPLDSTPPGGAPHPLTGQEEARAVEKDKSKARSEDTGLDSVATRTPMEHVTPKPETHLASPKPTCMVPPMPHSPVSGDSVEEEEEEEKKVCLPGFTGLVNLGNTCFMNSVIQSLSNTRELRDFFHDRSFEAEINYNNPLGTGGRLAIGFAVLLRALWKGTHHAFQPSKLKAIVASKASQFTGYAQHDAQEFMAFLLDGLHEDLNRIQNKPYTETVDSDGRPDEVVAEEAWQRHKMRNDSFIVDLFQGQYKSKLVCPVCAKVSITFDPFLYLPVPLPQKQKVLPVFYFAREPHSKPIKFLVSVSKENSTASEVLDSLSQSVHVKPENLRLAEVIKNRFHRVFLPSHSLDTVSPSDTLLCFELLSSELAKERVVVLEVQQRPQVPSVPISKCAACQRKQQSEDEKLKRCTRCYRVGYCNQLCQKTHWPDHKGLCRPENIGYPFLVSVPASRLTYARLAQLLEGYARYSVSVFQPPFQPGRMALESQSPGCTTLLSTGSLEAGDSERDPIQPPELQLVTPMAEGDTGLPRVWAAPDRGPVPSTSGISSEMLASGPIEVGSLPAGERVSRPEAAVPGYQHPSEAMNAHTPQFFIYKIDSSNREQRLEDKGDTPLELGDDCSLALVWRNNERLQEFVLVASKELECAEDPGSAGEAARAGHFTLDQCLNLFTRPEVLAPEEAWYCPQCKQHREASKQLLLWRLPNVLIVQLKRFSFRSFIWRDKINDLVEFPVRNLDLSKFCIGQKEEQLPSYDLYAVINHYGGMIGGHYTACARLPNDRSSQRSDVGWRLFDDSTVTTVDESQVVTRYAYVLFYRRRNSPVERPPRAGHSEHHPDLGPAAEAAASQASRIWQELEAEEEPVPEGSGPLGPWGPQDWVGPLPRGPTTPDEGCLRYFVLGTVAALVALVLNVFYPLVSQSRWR
How it was run: (§1)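 Triplicate samples of HEK293T lysate, 495 µg each, received fragment at 200 µM or vehicle for 3 h, followed by Biotin-Ahx-Ub-VS (0.5 µM final) for 1 h. After NeutrAvidin enrichment of labelled DUBs and LysC/trypsin digestion, peptides were run by diaPASEF LC-MS/MS. The values are average log2 fragment/vehicle ratios from global-median-normalised Spectronaut label-free quantities, tested by unpaired t-test on proteins having ≥2 unique peptides.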

USP24 = USP24 (UniProt Q9UPU5)
Chain of USP24 (Q9UPU5 whole entry): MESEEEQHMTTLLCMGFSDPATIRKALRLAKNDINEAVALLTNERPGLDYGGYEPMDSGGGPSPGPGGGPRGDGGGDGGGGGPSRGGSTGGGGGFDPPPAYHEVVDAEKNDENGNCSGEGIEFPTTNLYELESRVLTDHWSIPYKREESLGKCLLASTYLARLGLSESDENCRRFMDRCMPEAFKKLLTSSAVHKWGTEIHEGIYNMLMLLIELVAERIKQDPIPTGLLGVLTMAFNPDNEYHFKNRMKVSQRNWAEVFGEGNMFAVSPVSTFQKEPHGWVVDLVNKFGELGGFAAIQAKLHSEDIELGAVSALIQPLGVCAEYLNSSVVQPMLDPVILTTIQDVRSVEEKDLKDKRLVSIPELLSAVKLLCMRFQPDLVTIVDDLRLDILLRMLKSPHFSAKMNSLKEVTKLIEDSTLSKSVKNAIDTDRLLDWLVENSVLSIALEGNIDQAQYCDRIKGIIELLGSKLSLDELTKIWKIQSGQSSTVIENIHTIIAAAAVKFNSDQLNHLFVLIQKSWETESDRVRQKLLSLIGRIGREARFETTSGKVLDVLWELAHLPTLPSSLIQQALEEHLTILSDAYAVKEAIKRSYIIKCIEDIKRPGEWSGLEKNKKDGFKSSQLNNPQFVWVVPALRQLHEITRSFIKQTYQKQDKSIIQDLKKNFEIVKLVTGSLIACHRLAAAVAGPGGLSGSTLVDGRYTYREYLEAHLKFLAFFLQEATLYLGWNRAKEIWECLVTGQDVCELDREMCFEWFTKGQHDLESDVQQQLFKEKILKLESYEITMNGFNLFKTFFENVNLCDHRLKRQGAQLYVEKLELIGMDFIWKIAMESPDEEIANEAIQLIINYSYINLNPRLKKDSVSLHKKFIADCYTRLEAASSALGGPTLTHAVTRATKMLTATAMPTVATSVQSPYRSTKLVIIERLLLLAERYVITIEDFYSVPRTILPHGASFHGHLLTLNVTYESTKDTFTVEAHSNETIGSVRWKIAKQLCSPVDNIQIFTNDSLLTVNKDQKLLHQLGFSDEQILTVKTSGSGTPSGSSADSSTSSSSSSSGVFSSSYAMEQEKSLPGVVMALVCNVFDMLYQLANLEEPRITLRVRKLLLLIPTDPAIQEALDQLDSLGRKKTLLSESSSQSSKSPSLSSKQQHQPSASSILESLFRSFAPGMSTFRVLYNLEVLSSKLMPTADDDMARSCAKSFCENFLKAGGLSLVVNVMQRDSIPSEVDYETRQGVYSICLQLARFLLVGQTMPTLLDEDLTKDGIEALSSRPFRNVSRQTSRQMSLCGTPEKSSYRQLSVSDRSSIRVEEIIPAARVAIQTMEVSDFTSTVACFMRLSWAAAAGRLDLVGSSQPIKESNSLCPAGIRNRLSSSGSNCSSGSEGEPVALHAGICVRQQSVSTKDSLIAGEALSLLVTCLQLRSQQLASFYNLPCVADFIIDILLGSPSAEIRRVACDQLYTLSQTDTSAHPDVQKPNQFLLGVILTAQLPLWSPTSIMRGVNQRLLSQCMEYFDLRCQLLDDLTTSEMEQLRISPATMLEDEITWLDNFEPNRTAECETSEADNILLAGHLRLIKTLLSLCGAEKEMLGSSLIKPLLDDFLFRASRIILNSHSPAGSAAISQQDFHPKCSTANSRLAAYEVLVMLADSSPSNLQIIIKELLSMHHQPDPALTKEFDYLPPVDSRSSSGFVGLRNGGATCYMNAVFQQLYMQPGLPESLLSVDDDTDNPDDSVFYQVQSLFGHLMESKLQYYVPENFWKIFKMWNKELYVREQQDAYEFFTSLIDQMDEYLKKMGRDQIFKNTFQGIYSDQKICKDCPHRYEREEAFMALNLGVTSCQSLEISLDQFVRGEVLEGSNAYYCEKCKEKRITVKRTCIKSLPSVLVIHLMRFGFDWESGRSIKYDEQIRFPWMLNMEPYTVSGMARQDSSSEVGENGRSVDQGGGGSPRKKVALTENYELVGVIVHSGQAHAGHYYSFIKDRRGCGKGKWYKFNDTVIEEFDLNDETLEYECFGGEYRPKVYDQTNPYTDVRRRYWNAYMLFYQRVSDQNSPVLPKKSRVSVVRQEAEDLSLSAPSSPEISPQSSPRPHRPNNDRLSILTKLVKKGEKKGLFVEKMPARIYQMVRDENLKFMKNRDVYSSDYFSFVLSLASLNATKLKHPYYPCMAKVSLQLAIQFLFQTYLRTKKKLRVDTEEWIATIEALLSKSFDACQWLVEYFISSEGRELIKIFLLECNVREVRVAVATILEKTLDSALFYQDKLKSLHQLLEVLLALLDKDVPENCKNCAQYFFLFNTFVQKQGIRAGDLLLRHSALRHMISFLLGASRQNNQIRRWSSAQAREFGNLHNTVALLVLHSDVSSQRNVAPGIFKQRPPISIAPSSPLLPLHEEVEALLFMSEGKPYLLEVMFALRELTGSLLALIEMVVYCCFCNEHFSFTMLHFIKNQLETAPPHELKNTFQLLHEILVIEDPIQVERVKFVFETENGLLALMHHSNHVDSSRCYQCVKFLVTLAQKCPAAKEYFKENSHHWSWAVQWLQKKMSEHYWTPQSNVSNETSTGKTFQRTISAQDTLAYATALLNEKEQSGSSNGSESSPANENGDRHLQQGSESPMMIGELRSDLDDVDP
How it was run: as §1

USP25 = target: T2, USP25 (UniProt Q9UHP3)
T2 sequence (whole entry): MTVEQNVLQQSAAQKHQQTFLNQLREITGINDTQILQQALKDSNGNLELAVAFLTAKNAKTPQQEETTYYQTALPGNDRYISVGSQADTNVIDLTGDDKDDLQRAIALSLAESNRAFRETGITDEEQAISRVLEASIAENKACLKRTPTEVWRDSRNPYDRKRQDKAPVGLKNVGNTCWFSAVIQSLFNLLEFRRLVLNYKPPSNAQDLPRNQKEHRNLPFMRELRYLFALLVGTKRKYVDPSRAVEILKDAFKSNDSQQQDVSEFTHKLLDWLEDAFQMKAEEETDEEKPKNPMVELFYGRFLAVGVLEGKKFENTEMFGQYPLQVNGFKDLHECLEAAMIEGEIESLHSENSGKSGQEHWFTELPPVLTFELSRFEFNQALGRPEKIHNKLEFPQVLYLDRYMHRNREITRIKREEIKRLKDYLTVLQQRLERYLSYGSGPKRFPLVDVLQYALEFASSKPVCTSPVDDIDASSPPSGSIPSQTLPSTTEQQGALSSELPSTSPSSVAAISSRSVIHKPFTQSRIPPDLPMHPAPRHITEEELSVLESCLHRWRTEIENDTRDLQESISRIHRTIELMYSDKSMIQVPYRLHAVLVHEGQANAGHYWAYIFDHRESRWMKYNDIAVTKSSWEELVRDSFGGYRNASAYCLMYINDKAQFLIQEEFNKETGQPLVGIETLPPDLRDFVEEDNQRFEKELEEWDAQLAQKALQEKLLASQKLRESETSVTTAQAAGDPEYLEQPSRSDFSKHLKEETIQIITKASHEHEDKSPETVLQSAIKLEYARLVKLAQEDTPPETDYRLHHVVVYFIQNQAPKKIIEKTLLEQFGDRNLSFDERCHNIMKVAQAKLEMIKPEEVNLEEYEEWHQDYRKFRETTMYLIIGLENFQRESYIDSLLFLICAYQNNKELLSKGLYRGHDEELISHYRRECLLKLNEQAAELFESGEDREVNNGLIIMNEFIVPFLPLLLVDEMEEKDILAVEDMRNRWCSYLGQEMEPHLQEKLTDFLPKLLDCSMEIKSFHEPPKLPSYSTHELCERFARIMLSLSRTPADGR
How it was run: as §1

USP28 = target: T3, USP28 (UniProt Q96RU2)
T3 sequence (whole entry): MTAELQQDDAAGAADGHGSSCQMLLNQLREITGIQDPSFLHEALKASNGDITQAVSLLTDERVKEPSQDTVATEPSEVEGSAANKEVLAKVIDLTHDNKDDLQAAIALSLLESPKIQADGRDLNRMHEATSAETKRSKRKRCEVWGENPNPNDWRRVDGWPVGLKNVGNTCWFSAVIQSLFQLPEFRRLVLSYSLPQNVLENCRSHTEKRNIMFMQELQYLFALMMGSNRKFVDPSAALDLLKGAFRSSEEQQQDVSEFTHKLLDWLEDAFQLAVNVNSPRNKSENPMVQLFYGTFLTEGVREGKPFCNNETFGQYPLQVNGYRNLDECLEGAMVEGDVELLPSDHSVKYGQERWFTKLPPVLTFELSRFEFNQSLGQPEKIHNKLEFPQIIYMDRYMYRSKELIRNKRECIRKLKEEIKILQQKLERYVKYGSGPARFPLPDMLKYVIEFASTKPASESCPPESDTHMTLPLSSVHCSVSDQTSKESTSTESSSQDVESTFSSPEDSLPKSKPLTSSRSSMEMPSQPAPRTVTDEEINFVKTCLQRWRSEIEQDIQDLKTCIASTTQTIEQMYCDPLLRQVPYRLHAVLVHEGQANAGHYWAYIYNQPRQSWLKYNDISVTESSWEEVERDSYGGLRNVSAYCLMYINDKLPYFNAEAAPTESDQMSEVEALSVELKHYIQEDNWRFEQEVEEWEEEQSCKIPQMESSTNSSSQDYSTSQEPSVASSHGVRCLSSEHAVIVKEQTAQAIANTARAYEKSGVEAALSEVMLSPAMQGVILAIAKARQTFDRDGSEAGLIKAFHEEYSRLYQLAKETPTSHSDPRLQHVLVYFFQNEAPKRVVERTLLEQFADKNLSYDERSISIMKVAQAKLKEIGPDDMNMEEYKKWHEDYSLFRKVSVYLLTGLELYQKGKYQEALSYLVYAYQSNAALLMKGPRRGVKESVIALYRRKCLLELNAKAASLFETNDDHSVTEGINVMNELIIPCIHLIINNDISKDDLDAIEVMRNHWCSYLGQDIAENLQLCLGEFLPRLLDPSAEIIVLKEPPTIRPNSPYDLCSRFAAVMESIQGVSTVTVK
How it was run: as §1

Measured: log2 ratio of Biotin-Ahx-Ub-VS probe labelling

CS(=O)(=O)c1ccc(CNC(=O)CCl)cc1
inactive: USP19 -0.123 | USP24 -0.159 | USP25 -0.385 | USP28 -0.583
